Screening data from PubChem BioAssay.
CHX counter – counter-screen for Shiga toxin inhibitors: cycloheximide protein synthesis inhibition; max response, %; 300,000 tested, 12% active; cell reporter, cycloheximide protein synthesis inhibition counterscreen; AID 2314; in the data active means max response mostly above about 13%, no sharp cut-off; inactive means mostly below about 14%; further: read at 38.3 µM for the half of the compounds with a filed dose; 0% is about no effect
LmPK inhibitor – inhibitors of Leishmania mexicana pyruvate kinase; Q27686; purified LmPK, Kinase-Glo ATP luminescence, 1 h; Potency, µM (series often up to 57.5 µM), without a hit: top-dose activity change, negative = inhibition, usual class: inhibitors; 290,000 tested, 0.37% active; AID 1721; further: potency means the concentration at half of the fitted maximal effect; on the % scale 0 is the no-effect control and ±100 the full control effect
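Kinase-Glo luminescence read after 1 h RT reaction of 0.1 nM LmPK with 0.5 mM PEP and 0.1 mM ADP. Activity scaled between uninhibited and enzyme-free controls.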
NS1 inh – influenza NS1 inhibition. Potency, µM (doses to about 46.1 µM), inactives show at the highest dose activity, positive = more growth. 270,000 tested, 0.4% active. AID 2326; calls by dose curve; further: potency means the concentration at half of the fitted maximal effect; actives are rising curves; nearly all actives have a fitted effect of over 50% in size
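In this qHTS, NS1 from influenza A is expressed in budding yeast, where it slows growth. Cells are switched from glucose to 2% galactose medium (pH 6.0, -URA), treated with compound, and growth recovery is read at OD600.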
Giardia FBPA inh – Giardia lamblia aldolase inhibition. A8B2U2. purified Giardia FBPA. Potency, µM (doses to about 59.6 µM), inactives show top-dose activity, negative = inhibition, usual class: inhibitors. 290,000 tested, 0.71% active; further: potency means the concentration at half of the fitted maximal effect; on the % scale 0 is the no-effect control and ±100 the full control effect; nearly all actives have a fitted effect of over 55% in size
Target sequence (A8B2U2 whole entry, looked up): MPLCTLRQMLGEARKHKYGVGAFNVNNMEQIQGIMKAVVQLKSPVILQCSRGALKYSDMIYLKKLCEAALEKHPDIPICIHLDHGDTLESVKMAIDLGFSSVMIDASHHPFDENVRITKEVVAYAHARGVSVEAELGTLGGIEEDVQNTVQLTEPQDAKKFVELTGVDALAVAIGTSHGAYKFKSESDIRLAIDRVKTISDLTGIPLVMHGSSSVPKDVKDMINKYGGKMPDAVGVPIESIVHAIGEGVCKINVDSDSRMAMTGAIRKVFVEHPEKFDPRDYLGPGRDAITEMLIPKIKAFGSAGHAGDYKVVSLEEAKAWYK
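40 nM FBPA preincubated 10 min at RT with compound (up to 57.5 uM final), then substrate plus GAPDH/TPI/NAD/arsenate coupling and diaphorase/resazurin added. Fluorescence read after 20 min at RT, 525/598 nm.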
Shiga inhibitor – inhibitors of Shiga toxin in Vero cells; AID 2315; Vero cells, Shiga toxin protein synthesis inhibition reporter; 290,000 tested, 9.2% active; inhibition, % at 38.7 µM; in the data active means inhibition mostly above about 28%, no sharp cut-off; inactive means mostly below about 43%; further: 0% is about no effect
Numbers without * were called inactive; i = inactive; ? = inconclusive; . = not tested or not shown; + = active, no number; ! = not confirmed by another sample; [ ] = dose if it differs, or a comment. Sampled rows, rich in hits. Any-hit rate of the full collection: about 14%. Unless noted, the call rests on the fitted dose curve; in most records, active means well fitted curve in the direction sought with a large enough effect; inconclusive means small, poorly fitted or top-dose-only effect, or another doubt; inactive means no such curve, though single readings can be large; an effect the other way counts as inactive or inconclusive.

SMILES	CHX counter	LmPK inhibitor	NS1 inh	Giardia FBPA inh	Shiga inhibitor
O=C(Nc1ccc(F)cc1F)Nc1csc2ccccc12	41.9*	2.7%	-55.3%	-17.6%	117.2*
COc1cc(C2Nc3ccccc3C(=O)N2c2ccccc2)ccc1O (stereo not drawn)	46.5*	-5.1%	-14.2%	-25.7%	122.6*
COc1cccc(CC(NC(C)=O)C(=O)NC2CCN(S(=O)(=O)c3ccc(NC(C)=O)cc3)CC2)c1OC (stereo not drawn)	-3.8	-2.1%	7.9%	-2.3%	-13.3
COc1cc(C(=O)Nc2ccc3nc4n(c(=O)c3c2)CCCC4)ccc1Br	17.8	-1.1%	1.8%	5.5%	-3.7
CCOC(=O)c1[nH]c(C)c(C(=O)OC)c1C	13.1*	-3.0%	-30.5%	-0.2%	27.8
CCN(CC)CCCNC(=O)c1sc2nc(-c3ccc(F)cc3)cn2c1C	-1.8	-0.5%	-9.6%	-0.8%	10.2
COc1cccc(NC(=O)Nc2ccc(C(C)(C)C)cc2)c1	25.4*	-1.2%	-42.2%	-17.4%	51.1*
CN(C)S(=O)(=O)N1CCN(c2ccnc3cc(Cl)ccc23)CC1	4.2	-5.0%	-5.2%	16.7%	9.9
O=C(CCn1c(=O)oc2ccccc21)Nc1ccc(C(=O)O)cc1	-2.6	-1.9%	1.8%	-4.7%	-18.3
O=C(O)c1ccc(N[C@@H]2OC[C@@H](O)[C@@H](O)[C@@H]2O)cc1	.	.	.	1.1%	.
Cc1ccc(CC(=O)N2CCN(c3ccccc3F)CC2)cc1	13.1*	2.7%	-35.3%	4.5%	55.6
O=C(N/N=C/c1ccc(O)cc1)c1ccncc1	9.8*	0.7%	11.9%	-3.5%	21.1
COc1ccc(NC(=O)C2CC(c3ccccc3O)=NO2)cc1OC (stereo not drawn)	1.3	-3.4%	-13.3%	-2.4%	57.9
COc1ccccc1NC(=O)Cn1cnc2c(oc3ccccc32)c1=O	-2.9	7.2%	-13.7%	0.6%	-9.8
CCOC(=O)c1cc(-c2cccs2)[nH]n1	22.1*	-3.9%	-6.9%	-0.1%	60.2*
CCOC(=O)Cc1csc(NC(=S)NC(=O)c2ccccc2)n1	3.5	-0.4%	2.5%	?	12.7
O=C(N/N=C/c1ccc2nccnc2c1)c1ccncc1	18.3	-3.5%	7.0%	11.7%	11.4
CC1(C)Cc2nc3sc4c(N(CCO)CCO)nnnc4c3cc2CO1	28.8*	-5.3%	.	-6.6%	77.8*
O=C(Cc1c(Cl)cccc1Cl)Nc1ccc(S(=O)(=O)Nc2ncccn2)cc1	-6.4	-3.4%	7.6%	-26.5%	-12.6
O=C(NCCN1CCCCC1)c1ccc(F)cc1Cl	12.0*	-0.1%	17.5%	-0.3%	27.0
COC(c1ccccc1)c1nnc(CCC(=O)NC2CCCCC2)o1 (stereo not drawn)	17.3*	3.4%	-1.2%	3.5%	25.9
O=C(CSCc1ccccc1)NCCc1ccc(F)cc1	17.5*	1.0%	-1.4%	-0.4%	29.6
CC(C)[C@H](NC(=O)[C@@H]1CSC2c3ccccc3C(=O)N21)C(=O)NC1CCCCC1 (stereo partly drawn)	-4.0	-3.5%	0.9%	.	-7.9
O=C(Nc1ccc2c(c1)CCCN2C(=O)c1ccccc1)c1ccccc1	22.0*	-5.2%	-15.8%	0.8%	54.1*
CNC(=O)CSCc1c(F)cccc1Cl	-4.6	-4.7%	-3.5%	5.3%	-3.5
SMILES	CHX counter	LmPK inhibitor	NS1 inh	Giardia FBPA inh	Shiga inhibitor
CCOC(=O)c1ccc(NC2c3ccccc3C(=O)N2c2ccccn2)cc1 (stereo not drawn)	1.9	7.9%	4.4%	-14.2%	-3.6
Cc1cnn(C(=S)NCC2CCCO2)c1 (stereo not drawn)	-6.4	-3.0%	7.6%	-11.5%	-4.7
c1cncc(CNc2ncncc2-c2ccoc2)c1	.	.	.	-28.0%	.
O=C(CSc1nc(-c2ccc(Cl)cc2)cs1)Nc1cccc([N+](=O)[O-])c1	38.1*	2.2%	-17.6%	1.8%	53.5*
COC(=O)C(C)n1nnc2sc(-c3ccccc3)cc2c1=O (stereo not drawn)	40.0*	-0.7%	.	1.9%	113.4*
O=C(N/N=C/c1c(O)n(CCc2ccccc2)c(=O)[nH]c1=O)c1ccccc1O	23.7*	0.9%	-7.4%	?	28.7
O=C(NNC1=C(C(=O)C(F)(F)F)CCC1)c1ccc(Cl)cc1	17.6*	-3.6%	-126.0%	-17.0%	86.1*
COC(=O)c1ccccc1NC(=O)c1ccc2c(c1)OCCO2	-1.0	-9.2%	-99.0%	-1.9%	28.7
Cc1cccc(C2C3=C(Nc4[nH]n(-c5ccccc5)c(=O)c42)c2ccccc2C3=O)c1 (stereo not drawn)	-1.7	-5.2%	?	-8.4%	-8.3
CN(C)c1ccc(/C=N/Nc2ccc(-n3ccnc3)nn2)cc1	7.1	-1.8%	-12.5%	-14.9%	4.4
CNC(=S)N1CCN(c2nc(-c3ccc(F)cc3)cs2)CC1	13.4*	1.7%	19.4%	-0.2%	20.4
Fc1ccc(/C=N/NC(=S)Nc2cccnc2)cc1	27.1*	-0.6%	.	-6.4%	41.3
O=C(Nc1ccccc1)c1ccc(=O)n(Cc2cccc(Cl)c2)c1	-2.1	5.5%	-4.5%	0.1%	-7.9
COc1ccc(NC(=O)C2CCN(S(=O)(=O)c3cccc4nonc34)CC2)cc1OC	-2.4	1.3%	2.6%	-1.5%	4.3
CC(C)Oc1ccc(CNC(=O)CCC(=O)N2CCSc3ccccc32)cc1	1.6	-0.2%	8.3%	15.2%	-2.2
CC(C)c1ccccc1NC(=O)CCc1nc2ccccc2s1	-5.3	-2.9%	17.6%	-0.2%	-3.9
C=CCN(CC=C)C(=O)CCc1nnc(CCc2c[nH]c3ccccc23)o1	21.0*	1.3%	-1.2%	-0.5%	35.2
COc1cc(/C=N/NC(=O)c2ccoc2C)cc(OC)c1O	47.2*	-3.2%	7.5%	-5.7%	83.4*
COCCCNC(=S)NNC(=O)c1cc(C2CC2)nc2ccccc12	2.4	5.5%	-0.1%	3.5%	-14.0
COc1ccc(S(=O)(=O)Nc2cc(Sc3ncn[nH]3)c(O)c3ccccc23)cc1	41.8	3.16µM*	-188.5%	0.561µM*	42.5
CN(C)C(=O)CSc1cccc2cccnc12	11.6*	6.8%	4.6%	-3.8%	10.8
O=C(NC1CCN(Cc2ccccc2Cl)CC1)c1ccccc1	-2.0	-0.7%	3.8%	-0.4%	-1.5
Cc1ccc(/C=N/Nc2ccc3ccccc3n2)o1	1.6	?	.	-20.8%	-5.9
Cc1cc(NC(=O)CSc2nc(-c3ccc(Cl)cc3)cs2)no1	-3.1	0.1%	1.0%	0.8%	21.0
CC(C)C(=O)N1CCN(c2ccc(NC(=O)c3ccc([N+](=O)[O-])o3)cc2)CC1	40.4*	4.0%	-1.5%	-10.5%	53.4
SMILES	CHX counter	LmPK inhibitor	NS1 inh	Giardia FBPA inh	Shiga inhibitor
CCc1cc(-c2n[nH]c(=S)n2-c2ccccc2C)cs1	-7.5	28.2µM*	-14.7%	2.5%	-8.1
COc1ccc(-c2sc3ccc(N4CCOCC4)cc3c2-c2ccc(OC)c(F)c2)cc1	1.7	-0.4%	8.2%	-9.4%	-4.6
Cc1cc(C)n2ncc(-c3cccc(Br)c3)c2n1	64.6*	4.2%	-9.6%	1.1%	55.0*
Cc1c(OCC(=O)N(C)c2ccccc2)ccc2c3c(c(=O)oc12)CCC3	23.5*	-2.7%	-36.7%	-0.7%	74.5*
c1ccc(C2=NN(c3ccccc3)CC2)cc1	60.9*	-5.7%	-5.0%	-2.5%	114.0*
Cc1ccc2nc(NC(=O)C3CC(=O)N(Cc4ccco4)C3)sc2c1 (stereo not drawn)	19.1*	-3.4%	.	3.1%	25.4
COc1cccc(NC(=O)N2CCCC2)c1	27.3	0.0%	-1.9%	-4.1%	54.4*
N#Cc1cnc2nc(SCc3ccccc3)nn2c1	35.0*	0.2%	1.4%	-24.9%	70.1*
